Here are results for 38 compounds from PubChem BioAssay (NCATS).

Inconclusive results are not listed. Unmarked numbers belong to inactive results. Calls of active or inactive are those of the source. The call rests on the fitted dose curve; in most records, active means well fitted curve in the direction sought with a large enough effect; inconclusive means small, poorly fitted or top-dose-only effect, or another doubt; inactive means no such curve, though single readings can be large; an effect the other way counts as inactive or inconclusive.

Assay [1] addresses Aldehyde dehydrogenase, mitochondrial (Homo sapiens) (UniProt P05091). The assay is described as follows: qHTS for Inhibitors of the Aldehyde Dehydrogenase Family (ALDH2) Primary screen (AID 2061308).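 Further: plate controls were vehicle for no effect and reference inhibitor for full effect; nearly all actives have a fitted effect of over 55% in size.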 On the technique in general: Quantitative high-throughput screening tests each substance at several concentrations.
Assay [2] has as its target Retinaldehyde dehydrogenase 3 (Homo sapiens) (UniProt P47895). The assay is described as follows: qHTS for Inhibitors of the Aldehyde Dehydrogenase Family (ALDH1A3) Primary screen (AID 2061315).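 Further: plate controls were DMSO vehicle for no effect and reference inhibitor for full effect.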

Regarding `N=c1c2c(ncn1-c1ccccc1)Oc1ccc3ccccc3c1C2c1ccc2c(c1)OCO2` (stereo unspecified), the Potency result in assay [1] and in assay [2] was “inactive” each time.
Take `CCOC(=O)c1nn(-c2ccccc2)c(=O)c2c(N)scc12`: the Potency result in assay [1] and in assay [2] was “inactive” each time.
Consider `CNc1nccc(-c2cccc3ccccc23)n1`, for which the Potency entry in assay [1] and in assay [2] was “inactive” throughout.
Consider `CC(C)(C)OC(=O)NCC(=O)NNC(=O)c1nc2ccccc2[nH]1`, for which the Potency entry in assay [1] and in assay [2] was “inactive” in each case.
In the case of `COc1ccc(C2c3c(ncn(CCCc4ccccc4)c3=N)Oc3ccc4ccccc4c32)cc1OC` (stereo unspecified), the Potency result in assay [1] and in assay [2] was “inactive” in each case.
With `Cc1cc(NC(=O)Nc2nnc(-c3cccnc3)s2)ccc1F`, the Potency result in assay [1] and in assay [2] was “inactive” in each case.
Consider `COc1ccc(-c2ccc3ncnc(NCc4ccc(C)o4)c3c2)cc1OC`, for which the Potency result in assay [1] and in assay [2] was “inactive” throughout.
In the case of `C[C@@H]1O[C@@H](O[C@H]2[C@H](OC(=O)[C@]34CCC(C)(C)C[C@H]3C3=CCC5[C@@]6(C)C[C@H](O)[C@H](O[C@@H]7O[C@H](CO)[C@@H](O[C@@H]8O[C@H](CO)[C@@H](O)[C@H](O)[C@H]8O)[C@H](O)[C@H]7O)[C@@](C)(CO)C6[C@H](O)C[C@@]5(C)[C@]3(C)C[C@H]4O)OC[C@H](O)[C@@H]2O)[C@H](O)[C@H](O)[C@H]1O[C@@H]1OC[C@@H](O)[C@H](O[C@@H]2OC[C@](O)(CO)[C@H]2O)[C@H]1O` (stereo partly specified), the activity change, negative = inhibition in assay [1] is -1.66% [at 11.2 µM]; in assay [2], -12.4% [at 11.2 µM].
With `Cc1ccc(NS(=O)(=O)c2ccc3c(c2)oc(=O)n3C)cc1C`, the Potency entry in assay [1] and in assay [2] was “inactive” throughout.
`CN1CCN(Cc2cc(COCc3ccccc3)c3cccnc3c2O)CC1`: the Potency entry in assay [1] and in assay [2] was “inactive” in each case.
For the compound `C[C@H]1CN(S(=O)(=O)c2ccc3c(c2)OCCO3)CCN1S(=O)(=O)c1c(F)cccc1F`, the Potency entry in assay [1] and in assay [2] was “inactive” throughout.
In the case of `CCOC(=O)c1ccc(-c2ccc3ncnc(N(C)Cc4sccc4C)c3c2)o1`, the Potency result in assay [1] and in assay [2] was “inactive” each time.
As to `O=C(c1ccccc1O)N(Cc1ccccc1)Cc1cccs1`, the Potency result in assay [1] and in assay [2] was “inactive” in each case.
`CC1OC(OC2C(O)COC(O[C@@H]3[C@@H](O)[C@@H](O)[C@H](OC4C(OC(=O)[C@]56CCC(C)(C)CC5C5=CCC7[C@@]8(C)C[C@H](O)[C@H](OC9OC(CO)C(O)C(O)C9O)[C@@](C)(CO)C8[C@H](O)C[C@@]7(C)[C@]5(C)CC6)OCC(O)C4O)O[C@H]3C)C2O)C(O)C(O)C1O` (stereo partly specified): the activity change, negative = inhibition is 13.1% [at 11.2 µM] in assay [1] and 4.77% [at 11.2 µM] in assay [2].
`COc1cccc(C2c3c(ncn(-c4cccc(F)c4)c3=N)Oc3ccc4ccccc4c32)c1` (stereo unspecified): the Potency entry in assay [1] and in assay [2] was “inactive” throughout.
Consider `C=C(C)C(=O)O[C@H]1C[C@@](C)(O)C2(O)CCC(C)(/C=C3/OC(=O)C(COC)=C31)O2` (stereo partly specified), for which the Potency result in assay [1] and in assay [2] was “inactive” throughout.
As to `COc1ccc(NC(=O)c2ccc(-c3nc4ccccc4[nH]3)cc2)cc1OC`, the Potency entry in assay [1] and in assay [2] was “inactive” each time.
Regarding `Cc1ccccc1-c1ccc(=O)n(CC(=O)NCCc2ccccc2)n1`, the Potency entry in assay [1] and in assay [2] was “inactive” each time.
`COc1ccc(NC(=O)c2cc(-c3ccc(C)c(C)c3)nc3ccccc23)cc1`: the Potency result in assay [1] and in assay [2] was “inactive” in each case.
For `C=C1C(=O)OC2C1CCC1(C)C(O)CCC(=C)C21` (stereo unspecified), the Potency result in assay [1] and in assay [2] was “inactive” throughout.
As to `c1cc(NC2CCNCC2)nc(-c2cnc3ccccn23)c1`, the Potency entry in assay [1] and in assay [2] was “inactive” in each case.
Turning to `COc1cccc(C2=Nn3c(nnc3-c3cc(OC)ccc3OC)SC2)c1`, the Potency entry in assay [1] and in assay [2] was “inactive” throughout.
As to `CCCC1CCC(C(=O)Nc2ccc(S(=O)(=O)Nc3nccs3)cc2)CC1` (stereo unspecified), the Potency entry in assay [1] and in assay [2] was “inactive” throughout.
Take `COCCNc1nc(C)nc2c1nc(-c1ccccc1)n2CC1CCN(C)CC1`: the Potency result in assay [1] and in assay [2] was “inactive” each time.
On to `COC(=O)c1ccccc1NC(=O)c1ccc(F)cc1`, for which the Potency entry in assay [1] and in assay [2] was “inactive” throughout.
Consider `CC(C)(C)OC(=O)NCCCNc1ncnc2ccc(-c3ccc4c(c3)OCO4)cc12`, for which the Potency result in assay [1] and in assay [2] was “inactive” each time.
Turning to `CN(Cc1cccs1)c1nc(-c2ccccc2C(F)(F)F)nc2ccccc12`, the Potency result in assay [1] and in assay [2] was “inactive” in each case.
`C=C1C(=O)O[C@H]2[C@H]1CC/C(C)=C/CC[C@@]1(C)O[C@@H]21`: the Potency result in assay [1] and in assay [2] was “inactive” in each case.
In the case of `COc1ccnc(NC(=S)N2CCN(c3ncc(C(F)(F)F)cc3Cl)CC2)c1`, the Potency result in assay [1] and in assay [2] was “inactive” throughout.
`CC(=O)CC(=O)Nc1ccc(Cl)c(C(F)(F)F)c1`: the Potency entry in assay [1] and in assay [2] was “inactive” in each case.
For the compound `CCCn1c(-c2ccc(F)cc2)nc2c(NCCN(CC)CC)nc(C)nc21`, the Potency entry in assay [1] and in assay [2] was “inactive” throughout.
With `COc1cccc(Cn2ncc3c4sc(Br)cc4n(C)c3c2=O)c1`, the Potency result in assay [1] and in assay [2] was “inactive” in each case.
Consider `O=C1CCCC2=C1C(c1cnccc1C(F)(F)F)N=C(Nc1nc3ccccc3o1)N2` (stereo unspecified), for which the Potency entry in assay [1] and in assay [2] was “inactive” each time.
`COc1ccc(-c2nnc3n2N=C(c2ccc(OC)cc2OC)CS3)cc1`: the Potency entry in assay [1] and in assay [2] was “inactive” throughout.
Take `COC(=O)c1cncc(NC(=O)c2cccs2)c1`: the Potency result in assay [1] and in assay [2] was “inactive” each time.
In the case of `Cc1ccnc(NC(=S)NCCN(C)c2cccc(C(F)(F)F)c2)c1`, the Potency result in assay [1] and in assay [2] was “inactive” in each case.
`Cc1c(C(O)(c2ccccc2)c2ccccc2)[n+]2ccccc2n1C`: the Potency entry in assay [1] and in assay [2] was “inactive” throughout.
With `COc1cccc(-c2nnc3n2N=C(c2ccccc2OC)CS3)c1`, the Potency result in assay [1] and in assay [2] was “inactive” each time.
